From PubChem BioAssay (NCI)
Compounds without any hit were thinned out: in the full panel of roughly 79,000, 15% have a hit. No stated cut-off is given here; in the data, active means growth inhibition above about 70%; inactive means the rest.

Key:
[1] = NCI Yeast Anticancer Drug Screen. Data for the rad50 strain (AID 155);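 further: 0% = growth of vehicle-only cultures of the same strain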; conditions: S. cerevisiae rad50 strain growth inhibition; at 50.0 µM; stronger effect = higher value
In short: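 Readout: growth inhibition relative to vehicle-treated cultures. Compound exposure was carried out in a genetically defined yeast strain deficient in DNA damage repair.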

[2] = NCI Yeast Anticancer Drug Screen. Data for the mec2-1 strain (AID 157); conditions: S. cerevisiae mec2-1 strain, at 50.0 µM, stronger effect = higher value
In short: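 Growth inhibition is read against vehicle-treated controls after compound exposure of the mec2-1 yeast strain, which is defective in DNA damage repair or cell cycle control.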

[3] = NCI Yeast Anticancer Drug Screen. Data for the sgs1 mgt1 strain (AID 161);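 further: 0% = growth of cultures given vehicle only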; conditions: S. cerevisiae sgs1 mgt1 strain, at 50.0 µM, stronger effect = higher value
In short: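 Growth of a repair-deficient yeast mutant was monitored after compound treatment and expressed as inhibition relative to vehicle-treated cultures.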

[4] = NCI Yeast Anticancer Drug Screen. Data for the cln2 rad14 strain (AID 165);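 further: 0% = growth equal to vehicle treated cultures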; conditions: S. cerevisiae cln2 rad14 strain, at 50.0 µM, stronger effect = higher value
In short: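 Growth inhibition, relative to vehicle-treated controls, is the read-out. The test organism is a yeast strain with defined genetic alterations, cln2 rad14.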

[5] = NCI Yeast Anticancer Drug Screen. Data for the bub3 strain (AID 167); conditions: S. cerevisiae bub3 mutant strain, at 50.0 µM, stronger effect = higher value
In short: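 Readout: yeast growth inhibition, expressed relative to vehicle-only wells. The test organism is a mutant strain from a panel with lesions in DNA repair or checkpoint genes.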

[6] = NCI Yeast Anticancer Drug Screen. Data for the mlh1 rad18 strain (AID 175); conditions: S. cerevisiae mlh1 rad18 strain growth inhibition; at 50.0 µM; stronger effect = higher value
In short: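 Cells of a genetically altered yeast strain, deficient in DNA damage repair, were treated with compound. Their growth was then compared with that of vehicle-treated cultures to give inhibition.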

Measured: growth inhibition

CCc1c(Cl)nc(N)nc1Nc1ccc(C)cc1
inactive: [1] -20.7% | [2] -4.8% | [3] -11.2% | [4] -25% | [5] 12% | [6] -6.55%

CC(C)=Cc1cc(-c2cc(C=C(C)C)[nH]n2)n[nH]1
inactive: [1] -35.4% | [2] -2% | [3] -20.4% | [4] -24.6% | [5] -9.2% | [6] -11.9%

Cc1cccc(NC(=O)c2cccc([N+](=O)[O-])c2O)c1C
inactive: [1] 3.1% | [2] 9.05% | [3] 14.2% | [4] 11.8% | [5] -2.7% | [6] -87%

CCCCCCCCCCCCCCCC(=O)OCC(O)CO (centres undefined)
inactive: [1] -28.4% | [2] -0.35% | [3] -6.25% | [4] -167% | [5] -11% | [6] 1.1%

COCC(N=CN1CCCc2ccccc2[C@@H]1CCCCl)C(C)(C)C (some centres undefined)
inactive: [1] -6.6% | [2] 10.1% | [3] 25.9% | [4] 19.7% | [5] 19.9% | [6] 13.1%

CNCCS(=O)(=O)O
inactive: [1] 13.9% | [2] -3.05% | [3] 1.7% | [4] -6.3% | [5] 13.6% | [6] 9.25%

Nc1c2cc3ccc2nc2ccc(cc12)OCCOCCOCCOCCOCCOCCO3
inactive: [1] -3.05% | [2] -16.1% | [3] -9.55% | [4] -12% | [5] -0.35% | [6] -21.2%

COc1ccccc1/C=N/N1C(=O)C2C3C=CC(O3)C2C1=O (centres undefined)
inactive: [1] 2.35% | [2] 9.8% | [3] 0.1% | [4] 0.15% | [5] 3.45% | [6] 14.5%

Nc1ccc2cn[nH]c2c1
inactive: [1] 3.5% | [2] -11.6% | [3] -6.95% | [4] -10.4% | [5] 5.8% | [6] -2%

CC1C(=O)C23CC1CCC2C12COC(O)C1C(C)(C)C(O)CC2OC3=O (centres undefined)
inactive: [1] -10.4% | [2] -5.95% | [3] -12.7% | [4] 17.1% | [5] -43.6% | [6] -16.4%

N#Cc1c(CC(=O)O)cc(=O)n2c1[nH]c1ccccc12
inactive: [1] -13.9% | [2] -12.9% | [3] -1.9% | [4] 13.4% | [5] -11.9% | [6] -10.3%

CC(=O)OC(C)C(=O)C1c2cccc(O)c2C(=O)c2c(O)cc(C)cc21 (centres undefined)
inactive: [1] 35.6% | [2] 19.1% | [3] 19.9% | [4] 31.4% | [5] 23.9% | [6] 26.6%

Cn1c(-c2ccc(-c3cc(-c4cccs4)c(-c4cccs4)n3C)cc2)cc(-c2cccs2)c1-c1cccs1
inactive: [1] 11.7% | [2] -15% | [3] 14.8% | [4] -16.9% | [5] 1.55% | [6] 17.8%

CC1C(O)CC23COC(=O)C2=CCCC3C1(C)CCC1=CC(=O)OC1 (centres undefined)
inactive: [1] -8.6% | [2] -38.9% | [3] -26.2% | [4] -7% | [5] -42% | [6] -20.9%

O=C1CSC(c2ccccc2F)N1c1ncccn1 (centres undefined)
inactive: [1] -3.2% | [2] -6.8% | [3] 0.75% | [4] -20.8% | [5] 8% | [6] -1.4%

O=C1c2c(O)cccc2C(C(=O)CCCCC(=O)C2c3cccc(O)c3C(=O)c3c(O)cccc32)c2cccc(O)c21
inactive: [1] 1.75% | [2] 15.2% | [3] 27.3% | [4] 17.1% | [5] 17.2% | [6] 1.05%

C(=Nc1ccc2ccccc2c1)c1cccs1
inactive: [1] 1.6% | [2] -3.2% | [3] 12.6% | [4] -12.1% | [5] 5.1% | [6] -0.6%

COC(=O)c1c2cccccc-2c(C(=O)OC)c1N
inactive: [1] 15% | [2] 17.9% | [3] 28.8% | [4] -24.8% | [5] 36% | [6] 42.6%

COc1ccc(CC(N)C(N)=O)cc1 (centres undefined)
inactive: [1] -6.25% | [2] -0.65% | [3] -4% | [4] -12% | [5] -0.3% | [6] 6.5%

O=c1c(C(c2ccc(Cl)cc2)c2c(O)c3ccccc3n(-c3ccccc3)c2=O)c(O)c2ccccc2n1-c1ccccc1
inactive: [1] -12.9% | [2] -0.65% | [3] -9.95% | [4] -12.4% | [5] -0.8% | [6] -3.4%

O=C1CC(c2ccccc2)S(=O)(=O)c2ccccc2N1 (centres undefined)
inactive: [1] -13.6% | [2] -8.5% | [3] 1.5% | [4] 10.2% | [5] 11.3% | [6] 1.45%

O=C(O)CO
inactive: [1] -7.7% | [2] 3.05% | [3] -6.25% | [4] -1.25% | [5] -9.15% | [6] -29.1%

COCCN(C(=O)c1ccccc1)C1CCC2(SCCS2)c2[nH]c3ccccc3c21 (centres undefined)
inactive: [1] 16.1% | [2] 14.6% | [3] 3.75% | [4] -35.2% | [5] -1.75% | [6] 41%

Nc1cccc(CNC(=O)COc2ccc(Cl)cc2C(=O)O)c1
inactive: [1] -0.9% | [2] 14% | [3] -2.7% | [4] -7.6% | [5] 18.4% | [6] 10.4%

CN(NC(=O)c1ccco1)C1=NCCCCN1
inactive: [1] -11.8% | [2] -10.6% | [3] -15.3% | [4] -16.6% | [5] -10.2% | [6] 0.3%

CN(C)[C@@H]1C(=O)C(C(=O)NCN2CCN(C(=N)N=C(N)N)CC2)=C(O)[C@@]2(O)C(=O)C3=C(O)c4c(O)cccc4[C@@](C)(O)[C@H]3C[C@@H]12
inactive: [1] -0.05% | [2] 1.65% | [3] -3.2% | [4] 14.2% | [5] 10.7% | [6] -5%

COc1cc(C2(C)SCCCS2)c(I)c(OC)c1OC
inactive: [1] -8.55% | [2] -3.05% | [3] -8.15% | [4] 13.2% | [5] 2.85% | [6] -14.4%

CCCCNC(=O)CC(C)C(=O)O (centres undefined)
inactive: [1] 2.8% | [2] -1.35% | [3] -6.1% | [4] -20.8% | [5] -1.55% | [6] 6.1%

CCOCCOC(=O)C1CCCC1=O (centres undefined)
inactive: [1] -5.25% | [2] -11.3% | [3] -34.9% | [4] -10.1% | [5] -11.2% | [6] -8.45%

CC(=O)NC1C(OC(C)C(=O)NC(C(=O)NC(CCC(=O)NCCCNC2c3ccccc3Nc3cccc([N+](=O)[O-])c32)C(N)=O)C(C)C)C(O)C(CO)OC1(C)OCc1ccccc1 (centres undefined)
inactive: [1] -29.1% | [2] -20.4% | [3] 4.3% | [4] 13.4% | [5] -25.8% | [6] 3.25%

CN1CCC(CN)(c2ccccc2)CC1
inactive: [1] 14.1% | [2] 14.9% | [3] 0.35% | [4] -6.5% | [5] 9.7% | [6] 11.3%

COc1cc(C#N)cc(OC)c1OC
inactive: [1] 26% | [2] -14.8% | [3] 2.85% | [4] 1.45% | [5] 1.85% | [6] -12.2%

CSc1n[nH]c(SC)n1
inactive: [1] -4.3% | [2] -15.2% | [3] -4.15% | [4] 4.65% | [5] -11.2% | [6] -5.9%

COc1ccc(N2C(=O)C(C)SC23C(=O)Nc2ccccc23)cc1 (centres undefined)
inactive: [1] 13.6% | [2] 20.4% | [3] 5.75% | [4] 2.5% | [5] 4.75% | [6] 18.8%

Cc1ccccc1NC(=O)CC(=O)n1nc(-c2ccccc2)c(N=Nc2ccc([N+](=O)[O-])cc2)c1-c1ccccc1
inactive: [1] 46.4% | [2] 10.4% | [3] 56% | [4] 30.9% | [5] 52.8% | [6] 42.9%

NNC(=O)c1cccc2c1Oc1ccccc1S2
inactive: [1] 21.5% | [2] -12.9% | [3] 10.9% | [4] -63.9% | [5] -11.9% | [6] 25.1%

CCOC(=O)c1cnc2ccccc2c1
inactive: [1] 3.65% | [2] 6.8% | [3] 5.95% | [4] -44.9% | [5] -1.15% | [6] 3.3%

COc1ccc2nc3ccccc3c(NCCCN(C)C)c2c1
inactive: [1] 33.7% | [2] 41.1% | [3] 36.5% | [4] 60.1% | [5] 6.65% | [6] 12.3%

Clc1ccc(Cl)s1
inactive: [1] 34.5% | [2] 3.55% | [3] 20.3% | [4] 18.6% | [5] 14% | [6] 26.1%
